# Screening results: PubChem BioAssay, National Center for Advancing Translational Sciences (NCATS)
# HepG2 viability: qHTS for Inhibitors of TGF-b: Cytotox Counterscreen. HepG2 CAGA-GFP viability, ATP luminescence, 18 h. Potency, µM (titrated, usually from 46.1 µM), most hits filed as cytotoxic. 410,000 compounds, 0.76% hits. AID 588856, 2011
#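 CellTiter-Glo luminescence gave cytotoxicity after 18 hours at 37 degrees C. The cells were HepG2 CAGA-GFP in 1% FBS DMEM, stimulated with 500 pg/mL TGF-beta after compound addition. %Activity was normalised to no-cell wells (complete cell-killing) and DMSO (no toxicity), and curves were fitted and classified.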
# Giardia kill: Small Molecules that selectively kill Giardia lamblia: qHTS | Giardia lamblia trophozoite viability | activity change, % at 7.66 µM, hits read low | 340,000 compounds, 0.15% hits | AID 540267, 2011; in the data active means activity change below about -80%; inconclusive means between about -30% and that limit;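 further: parasites exposed to compound for two days anaerobically before the ATP read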
#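 Each well holds 100 Giardia trophozoites and compound. After two days (48 hrs) at 37 deg C in anaerobic conditions, ATP is quantified by luminescence.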
# TGFb SMAD3 inh: qHTS for Inhibitors of TGF-b; 410,000 compounds, 1.2% hits; HepG2 CAGA-GFP TGF-b/SMAD3 reporter, GFP fluorescence, 18 h; TGF-beta stimulated, 500 pg/mL final; Potency, µM (top dose mostly 46.1 µM), hits mostly inhibitors; further: nearly all actives have a fitted effect of over 65% in size
#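 HEPG2 CAGA-GFP reporter cells (1000/well, DMEM with 1% FBS) received compounds, then recombinant TGF-beta at 500 pg/mL final for 18 hours at 37 degrees C. Per-cell GFP summed per well was normalised to unstimulated and stimulated DMSO controls before curve fitting.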
# HT1080 IDH1KD tx: qHTS for induction of synthetic lethality in tumor cells producing 2HG: qHTS for the HT-1080-IDH1KD cell line; AID 686971, 2013; Potency, µM (series often up to 46.1 µM), actives largely listed as cytotoxic; HT-1080 IDH1 knockdown viability, ATP luminescence, 48 h; 360,000 compounds, 2% hits
#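 After a 2 h attachment period, IDH1KD HT-1080 cells took pin-transferred compound for 48 h at 37 °C; ATP-based luminescence after 10 min room-temperature reagent incubation reported viability.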
# HT1080NT lethal: qHTS for induction of synthetic lethality in tumor cells producing 2HG: qHTS for the HT-1080-NT fibrosarcoma cell line. HT-1080-NT fibrosarcoma viability, CellTiter-Glo ATP luminescence, 48 h. Potency, µM (titrated, usually from 46.1 µM), usual class: cytotoxic. 360,000 compounds, 1.6% hits. AID 686970, 2013;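 further: NT is the 2HG producing partner of a matched IDH1 knockdown line; nearly all actives have a fitted effect of over 55% in size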
#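 A 48-hour cytotoxicity screen used HT-1080-NT cells plated 2 hours before compound delivery. ATP-based CellTiter-Glo luminescence measured viability, normalized to DMSO and no-cell controls.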
# IL-1B inflam inh: qHTS for Inhibitors of Inflammasome Signaling: IL-1-beta AlphaLISA Primary Screen | THP-1 LPS/ATP IL-1B secretion, AlphaLISA, 16 h; hits give low values | 360,000 compounds, 4.7% hits | AID 743279, 2014 | activity change, % at 57.5 µM; in the data active means activity change below about -50%; inconclusive means mostly about -30% to -49%
#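 THP-1 cells pretreated 1 hr with compounds (up to 57.5 uM final), then stimulated with LPS (250 ng/mL final) plus ATP (1.25 mM final); secreted IL-1B measured by AlphaLISA after 16 hr, decreased signal indicating inhibition.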
# Numbers stand for hits; 0 = inactive; ? = inconclusive; - = no result given; ! = not active in a repeat. Sampled rows, rich in hits. Any-hit rate of the full collection: about 6.5%. Unless noted, the call rests on the fitted dose curve; in most records, active means well fitted curve in the direction sought with a large enough effect; inconclusive means small, poorly fitted or top-dose-only effect, or another doubt; inactive means no such curve, though single readings can be large; an effect the other way counts as inactive or inconclusive.
SMILES,HepG2 viability,Giardia kill,TGFb SMAD3 inh,HT1080 IDH1KD tx,HT1080NT lethal,IL-1B inflam inh
COc1cc(C)nn1-c1ccc(Cl)cc1,0,?,0,0,?,0
CC(=O)N1c2ccc(S(=O)(=O)NCC3CCC(C(=O)Nc4cc(C)ccn4)CC3)cc2CC1C (stereo not drawn),0,0,?,?,?,-78
COc1cnc(-c2ccccn2)nc1N(C)C,0,0,0,5.8µM,?,-58
COc1cccc(/C=N/NC(=O)c2cnccn2)c1O,0,0,?,16µM,?,0
COc1ccc(Cl)c2c1[nH]c1nc(SCc3cccnc3)nnc12,0,0,0,0,0,0
Cc1ccc(C(=O)C(c2ccccc2)N2Cc3ccccc3C2=N)cc1 (stereo not drawn),0,0,?,?,?,-81
Cc1cc(C)c2cc(CN(CCN3CCCC3)C(=O)Nc3ccc(F)cc3)c(=O)[nH]c2c1,0,0,?,18.4µM,?,-80.4
CCN(CC(=O)Nc1cc(S(=O)(=O)N2CCCCC2)ccc1Cl)Cc1ccccc1,0,0,0,0,0,0
O=C(/C=C/c1ccc(N2CCC(c3ccccc3)=N2)cc1)c1ccccc1,0,0,0,0,0,-94.2
O=C(NCC(c1ccco1)N1CCc2ccccc2C1)c1cccc([N+](=O)[O-])c1 (stereo not drawn),0,0,0,0,0,0
c1ccc2nc(-c3nc4ccccc4o3)ccc2c1,0,?,?,12.6µM,10µM,0
Cc1ccc(C(=O)OCC(=O)NCc2ccco2)s1,0,0,0,0,0,0
COc1cc(C)ccc1OCCSc1nnc(-c2cccs2)o1,0,-,0,-,-,-
CC(=O)Nc1ccc(S[C@@H](CCN2CC[C@H](C(C)(C)C)CCC2=O)c2ccccc2)cc1,0,0,?,?,0,-74
CC12CCC(C/C1=N\N=C1\NC(=O)/C(=C\c3cccc(Br)c3)S1)C2(C)C (stereo not drawn),0,0,?,0,0,-68
Cc1ccc(Cl)cc1N1C(=O)CC(Sc2ncccn2)C1=O (stereo not drawn),0,0,0,0,0,0
Fc1ccc(CSc2nc3ccccc3[nH]2)cc1,0,0,0,?,0,-63
CCc1nc2c(OCc3cc(Cl)cc(Cl)c3)cccn2c1N(C)C(=O)c1ccccc1F,0,-,?,?,18.4µM,-58.1
COc1ccccc1N1CCN(C(=O)/C=C/c2c(Cl)nc3ccccn23)CC1,0,0,0,0,0,-61
CC1=NOC(=O)/C1=C/c1ccc(O)cc1,0,0,0,0,0,0
Cc1ccc(C)c(OCCC(=O)OCC(=O)N2CCN(S(=O)(=O)c3ccc(Cl)cc3)CC2)c1,0,0,0,0,0,0
COC(=O)c1sc2nc(CN3CCN(c4cccc(C(F)(F)F)c4)CC3)[nH]c(=O)c2c1C,0,0,0,0,0,0
CCc1ccc(CN2CCC(n3nccc3NC(=O)c3ccccc3Cl)CC2)cc1,0,0,?,0,0,-50
Cc1noc(C)c1COc1cccc(C(=O)OC(C)C(=O)Nc2ccc3c(c2)OCO3)c1 (stereo not drawn),0,0,0,5µM,10µM,0
CC(C)c1ccccc1OCC(O)CN1CCN(S(=O)(=O)c2ccc([N+](=O)[O-])cc2)CC1 (stereo not drawn),0,0,0,?,0,-83.4
SMILES,HepG2 viability,Giardia kill,TGFb SMAD3 inh,HT1080 IDH1KD tx,HT1080NT lethal,IL-1B inflam inh
COc1ccccc1CN(Cc1nc2ccccc2c(=O)[nH]1)C(=O)Nc1ccccc1C,0,0,0,11.2µM,?,0
Cc1c(Cl)cccc1-n1ncc(C(=O)NC2CCCCC2)c1C1CCN(C(=O)OC(C)(C)C)CC1,0,-,0,-,-,-
Cc1cccc(C)c1NC(=O)c1nc(S(=O)(=O)Cc2ccccc2F)ncc1Cl,0,-,?,-,-,-
Cc1noc(C)c1-c1ccc(C(=O)NCC(C)C)c2occc12,0,-,0,0,0,0
CCn1c(=O)c([N+](=O)[O-])c(N2CCN(Cc3ccc4c(c3)OCO4)CC2)c2ccccc21,0,0,0,0,0,-65.6
Cc1nc2cc(C(=O)OCC(=O)NC34CC5CC(CC(C5)C3)C4)ccc2n1-c1ccccc1,0,0,0,0,0,-65.9
C/C(=N\NC(=O)c1cc(O)ccc1O)c1cccc(NC(=O)c2cccc(Cl)c2)c1,0,0,0,0,0,0
COC(=O)/C(C#N)=C/c1ccc(-c2ccc(S(N)(=O)=O)cc2)o1,0,0,?,0,0,-74
CC(=O)Oc1cccc(N2C(=O)c3cccc4c([N+](=O)[O-])ccc(c34)C2=O)c1,0,0,0,0,0,-95
O=C(NC1CCCCC1)c1ccccc1-c1ccccc1,0,0,0,0,?,0
Cc1cccc(CS(=O)(=O)c2ncc(Cl)c(C(=O)NCc3ccccc3)n2)c1,3.5µM!,0,3.2µM,?,26µM,-97
CN1CCN(S(=O)(=O)c2ccc(NC(=O)Nc3cccc(Cl)c3)cc2)CC1,0,0,?,18µM,21µM,0
C=C(NS(=O)(=O)c1ccc(C)cc1)C(=O)OC,0,0,0,0,0,0
CCNC(=O)C(=O)c1c(-c2ccccc2)[nH]c2ccccc12,0,0,0,0,0,0
Cc1ccc(C)c(S(=O)(=O)N2CCN(C(=O)c3ccc(OCc4c(C)noc4C)cc3)CC2)c1,14µM,0,0,0,0,0
CC(=O)c1ccc(C2CC34CN(Cc5cccc(Cl)c5)S(=O)(=O)C3CC2O4)cc1 (stereo not drawn),0,0,0,-,-,-
Cc1ccccc1NC(=O)c1ccno1,0,0,0,0,0,0
Cc1cccc(N=Nc2cnc(N)s2)c1,0,0,0,0,0,-65
C[C@@H]1CN([C@@H](C)CO)C(=O)c2cccc(NS(C)(=O)=O)c2O[C@H]1CN(C)CC1CCCCC1,0,0,0,0,0,0
